Reference: PMC12136788
Numbering of substitutions follows the chain as printed. In all, about 24,000 sequences were measured (“enrichment r”: median about 0.99, highest 2% from about 3.7 on). Many of the other results were omitted from the sample, so the highest values are more common in it than they were.

T1: UNK ZnF1-3 (human, UniProt Q9C0B0 31-174)
T1 sequence: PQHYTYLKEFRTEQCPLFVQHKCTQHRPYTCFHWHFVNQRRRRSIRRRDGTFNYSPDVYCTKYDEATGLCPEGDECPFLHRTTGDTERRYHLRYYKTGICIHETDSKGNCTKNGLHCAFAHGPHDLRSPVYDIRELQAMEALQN

B1: chr5:159492046:159492047:+_ENSG00000113312_ENST00000231238|hu_hu|FALSE|FALSE (ssRNA)
RNA: GGGAGUUCUACAGUCCGACGAUCAGUCAGCUUGUAAAGCUUUUGUUAUCUUUGUUAUCUGUUAUUAUUUGGAUUUUGAACGAAAUUGAUGGAGUACGAGCCGGUAGAGGAAUCCUGUUUGAUCUGGAAAUUUUCCGUGGAGAGCAACAGAGGAUUGAGCAUCA
B2: chr7:54825262:54825263:-_ENSG00000132432_ENST00000352861|hu_hu|hu_hu_hu_mus_False|58_58 (ssRNA)
RNA: GGGAGUUCUACAGUCCGACGAUCCUGCCGGCUGGGCUCCACAAACUGCAUUACCUGAUCCAUGUUUGUUGGAUGGCACACCUAAAACGUAGAGACACGUAGCUCAGGAGAGAACCGAGCCCAACGGAACCGGAAGCUGGCAACCAACAGAGGAUUGAGCAUCA
B3: chr2:148701057:148701058:-_ENSG00000115947_ENST00000542387|hu_hu|FALSE|FALSE (ssRNA)
RNA: GGGAGUUCUACAGUCCGACGAUCUGACCGCAGGUUUUUGCUGAUAUUGAAAUGCUUCUGUAGUACUUCUUGCACACUUCUAUCUUCUGAGAGAUACUGAACAUUUUCAUUCCACUUCUCAGCAAAAACCUUGUCUGGAAACUCCAACAGAGGAUUGAGCAUCA
B4: chr15:59961163:59961164:-_ENSG00000140299_ENST00000607373|hu_mus|FALSE|FALSE (ssRNA)
RNA: GGGAGUUCUACAGUCCGACGAUCGCCGACAUACUCCAUGGGAACAAGCUCUGCCAGCUCGGCCAAGUUAAAGACGUAUCUGAUCUUCUGACUGAACUUUGAACUGAUAAAUGGUCGUGUAACAGCCAGAAGUGUUCGGAUAAACAACAGAGGAUUGAGCAUCA
B5: 6624775_6624895_1421_CDS_ENSMUSG00000041272_ENSMUST00000039987|mouse|control|control (ssRNA)
RNA: GGGAGUUCUACAGUCCGACGAUCGCUCGGAUGCAUGGCGGUGAGCUGAGGAGUCAUUCCUGGUUGUUGGUGAUAGUGAGAACUUAGGUACAGAGCUGAGUGGGCCUGGCUGGGCCCAUGGAAUACUGACGGCUUUGAGUUGACCAACAGAGGAUUGAGCAUCA
B6: chrX:35795285:35795286:-_ENSMUSG00000016534_ENSMUST00000061755|mus_mus|FALSE|FALSE (ssRNA)
RNA: GGGAGUUCUACAGUCCGACGAUCGAAAUUCAUCUCCCAUUCUGCAUAAAGGCAAGUACCCUUUGAAUCUGUCAAAUUAACUAUCAAUGCAUUGGACUGAACGGCUCCUAGGAACAGAAAGAUCAGGAUGAGCUUUGCGCCUUUCAACAGAGGAUUGAGCAUCA
B7: 74470573_74471800_972_CDS_ENSMUSG00000021577_ENSMUST00000022062|mouse|control|control (ssRNA)
RNA: GGGAGUUCUACAGUCCGACGAUCGUUGAUGAGAAUCCCCCCCUCUCCACGACACCCUUCUGUGAUGAGGCAGCCAGCACCGUAUAUACCUGUGGGGUGGAACUGAACAAAUUCUAAGUCCUGGCAAGGCAAACCAGCCCUAGUCAACAGAGGAUUGAGCAUCA
B8: chr1:150192741:150192742:-_ENSG00000143401_ENST00000314136|hu_hu|FALSE|FALSE (ssRNA)
RNA: GGGAGUUCUACAGUCCGACGAUCUUAAUUAUGGGCUAAAAAUGACUAAUACAGUAAGCUUGAAUUUAAAAAAUUAAGUCUAAAUAAAUUGCUAGGGAAUUCCACAAUGGGAGUCAAUGAAAAUUUUUCUCUACAUACAAUAUGCAACAGAGGAUUGAGCAUCA
B9: chr1:109605286:109605287:-_ENSG00000197780_ENST00000461096|hu_mus|hu_hu_hu_mus_True|18_98 (ssRNA)
RNA: GGGAGUUCUACAGUCCGACGAUCAAGUUUCAGAGUAUUCAGUGAUCACCUCUUUAAAUGCAAUUAUCCUUAUUAUAAGCUAAGCAGAAUAAUAAUUUAAUACCGUAAGUGAACUACCACAAAACCUUGAACCGCGAAAAUGGUCAACAGAGGAUUGAGCAUCA
B10: chr1:109605286:109605287:-_ENSG00000197780_ENST00000461096|hu_mus|hu_hu_hu_mus_True|18_38 (ssRNA)
RNA: GGGAGUUCUACAGUCCGACGAUCAAGUUUCAGAGUAACAUUCAGUAACCUCUUUAAAUGCAAUUAUCCUUAUUAUAAGCUAAGCAGAAUAAUAAUUUAAUACAUAGAGUGAACUACCACAAAACCUUGAACCGCGAAAAUGGUCAACAGAGGAUUGAGCAUCA
B11: chr1:150192741:150192742:-_ENSG00000143401_ENST00000314136|hu_hu|motif|central (ssRNA)
RNA: B8 RNA with U80G, A81G
B12: chr3:160150142:160150143:+_ENSG00000113810_ENST00000344722|hu_hu|motif|central (ssRNA)
RNA: GGGAGUUCUACAGUCCGACGAUCAAAACCUGCCAUAAAUUCAUUAAGCCUUUGUUUCCGAAGAUCUUCAUAUGCCUGUCGGAAACUGUCUCUUUCAUAAGUAAUUUUGUCCAAUUCUGCUACCCGUUGCAAAUACAAUUCUUCCAACAGAGGAUUGAGCAUCA
B13: chr16:57198444:57198445:-_ENSMUSG00000022749_ENSMUST00000023431|mus_mus|motif|central (ssRNA)
RNA: GGGAGUUCUACAGUCCGACGAUCCCUAAAAGAAGCUGGCGUCUUACUACAGUAAUACUGAGCCAAAGAGAACAGGUCUUCGGUGUCUUCCAGAUUCAGGCUGGCCGGGGUACUUUCCAAAAAGCGGAUAACUUCUUCUUUGCUCAACAGAGGAUUGAGCAUCA
B14: chr22:36164377:36164378:-_ENSG00000100320_ENST00000405409|hu_hu|motif|central (ssRNA)
RNA: GGGAGUUCUACAGUCCGACGAUCACGGCCCUCUACCACGGUGCCGUGUAAUUUCUCCCUGGCCCUGUCUGCAUCAGCACGGUUCUCGAAAGUUACGAACCCGAAUCCCUUAGAGCCACGUUCAUUAAAGAUUAUUUCUACAUCCAACAGAGGAUUGAGCAUCA
B15: chr6:86333760:86333761:-_ENSG00000135316_ENST00000355238|hu_mus|hu_hu_hu_mus_True|98_108 (ssRNA)
RNA: GGGAGUUCUACAGUCCGACGAUCUUCUUCAAGAAUCUGUUCCUUGGUUUUACUCUUAGGAAUCGAGCCCACAAAAAGCCUAUUGUUGGCAACUGAGAUGCAGACACCAAUGUGCUUCCCGGAACGAAUUUCAUGAUUAUUAUACAACAGAGGAUUGAGCAUCA
B16: chr12:493273:493274:-_ENSG00000073614_ENST00000399788|hu_mus|hu_hu_hu_mus_False|58_108 (ssRNA)
RNA: GGGAGUUCUACAGUCCGACGAUCUUUUCUCUCUACCACAGGGAUCUUCAAUGUAGAUCCUUGAAGUUCCCAAAAUUUUGCUAGUUGAUCCAAGAAGUCCAAUCUUACUCUAGUCAUUGCCUCAAGUUCAUUCAGGCGCUGGACCAACAGAGGAUUGAGCAUCA
B17: chr2:117093540:117093541:+_ENSMUSG00000027349_ENSMUST00000028825|mus_hu|motif|central (ssRNA)
RNA: GGGAGUUCUACAGUCCGACGAUCCAUUGUAAUCGUUGUCUUGGGUGACAAAGCAUAACGCUUAGGCUGAUAAAUUCUUGCGGUAUCAUCUGUUUUUACCUUUGCUCUAUCAGACCAUCCAAAGGACUGUACAGUCACAUCUAACAACAGAGGAUUGAGCAUCA
B18: chr16:45382771:45382772:-_ENSMUSG00000022661_ENSMUST00000163230|mus_mus|mus_mus_mus_hu_True|28_28 (ssRNA)
RNA: GGGAGUUCUACAGUCCGACGAUCCUGGGUCAUGUUAUAAGACAAAUGGACAGGGAGGGCAUGCUUCUCAAAAAAUGUGAGCUAUUGUCUAAGACUAACAAUAUUUACUAAGUGCUAAAAAUAAGUUAAAUGAAUAAGUUAAGACAACAGAGGAUUGAGCAUCA
B19: chr16:45382771:45382772:-_ENSMUSG00000022661_ENSMUST00000163230|mus_mus|mus_mus_mus_hu_True|1_28 (ssRNA)
RNA: B18 RNA with G137A, U138C, U139A, A140U, A141U, G142A, A143C
B20: chr16:45382771:45382772:-_ENSMUSG00000022661_ENSMUST00000163230|mus_mus|mus_mus_mus_hu_True|28_58 (ssRNA)
RNA: B18 RNA with G80A, U84C, G86C
B21: chr16:45382771:45382772:-_ENSMUSG00000022661_ENSMUST00000163230|mus_mus|mus_mus_mus_hu_True|28_98 (ssRNA)
RNA: B18 RNA with A38G, A39G, A41C, A43C
B22: chr16:45382771:45382772:-_ENSMUSG00000022661_ENSMUST00000163230|mus_mus|mus_mus_mus_hu_True|8_28 (ssRNA)
RNA: B18 RNA with A127U, A128U, U130A, G131A, A132U, A133G, U134G, A136C

Target: T1, UNK ZnF1-3
Experiment: nsRBNS (natural sequence RNA bind-n-seq); RBNS binding buffer (assumed for nsRBNS): 25 mM Tris pH 7.5, 150 mM KCl, 3 mM MgCl2, 0.01% Triton X-100, 500 ug/ml BSA, 20 U/ml SUPERase-In, 4 C; UNK is unkempt and MSI1 is Musashi-1; names of the RNAs are library labels; protein concentration not given here; high values mean tight binding

Row | Binder | binding signal [enrichment R]
1 | B1 | 3.66
2 | B2 | 1.08
3 | B3 | 0.287
4 | B4 | 0.638
5 | B5 | 1.32
6 | B6 | 1.22
7 | B7 | 1.28
8 | B8 | 4.88
9 | B9 | 0.885
10 | B10 | 0.848
11 | B11 | 6.83
12 | B12 | 1.2
13 | B13 | 1.25
14 | B14 | 0.844
15 | B15 | 1.34
16 | B16 | 0.801
17 | B17 | 0.494
18 | B18 | 11.4
19 | B19 | 3.32
20 | B20 | 3.92
21 | B21 | 8.35
22 | B22 | 5.08
